Bioassay records deposited in PubChem by National Center for Advancing Translational Sciences (NCATS).
Most compounds without a hit are left out; they make up all but 19% or so of the library.
HepG2 viability = kills HepG2 cells in TGF-b inhibitor counter-screen; Potency, µM (top dose mostly 46.1 µM), for the others: at the top dose activity change, negative = cytotoxicity, hits mostly cytotoxic; HepG2 CAGA-GFP viability, ATP luminescence, 18 h; actives 0.76% (n = 410,000); AID 588856; further: potency means the concentration at half of the fitted maximal effect
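HepG2 CAGA-GFP cells (1000/well, DMEM with 1% FBS) received compound, then TGF-beta at 500 pg/mL final, and were incubated 18 hours at 37 degrees C. Viability was read by CellTiter-Glo luminescence. Media-only wells were set as complete cell-killing and DMSO as no toxicity.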
TDP1 inh = blocks human tyrosyl-DNA phosphodiesterase 1. recombinant TDP1, AlphaScreen DNA substrate cleavage. Potency, µM (top dose mostly 130 µM), inactives show at the top dose activity change, negative = inhibition, actives largely listed as inhibitors. actives 0.28% (n = 350,000). AID 485290; further: potency means the concentration at half of the fitted maximal effect; on the % scale 0 is the no-effect control and ±100 the full control effect; nearly all actives have a fitted effect of over 40% in size
Target sequence (Q9NUW8 whole entry, looked up): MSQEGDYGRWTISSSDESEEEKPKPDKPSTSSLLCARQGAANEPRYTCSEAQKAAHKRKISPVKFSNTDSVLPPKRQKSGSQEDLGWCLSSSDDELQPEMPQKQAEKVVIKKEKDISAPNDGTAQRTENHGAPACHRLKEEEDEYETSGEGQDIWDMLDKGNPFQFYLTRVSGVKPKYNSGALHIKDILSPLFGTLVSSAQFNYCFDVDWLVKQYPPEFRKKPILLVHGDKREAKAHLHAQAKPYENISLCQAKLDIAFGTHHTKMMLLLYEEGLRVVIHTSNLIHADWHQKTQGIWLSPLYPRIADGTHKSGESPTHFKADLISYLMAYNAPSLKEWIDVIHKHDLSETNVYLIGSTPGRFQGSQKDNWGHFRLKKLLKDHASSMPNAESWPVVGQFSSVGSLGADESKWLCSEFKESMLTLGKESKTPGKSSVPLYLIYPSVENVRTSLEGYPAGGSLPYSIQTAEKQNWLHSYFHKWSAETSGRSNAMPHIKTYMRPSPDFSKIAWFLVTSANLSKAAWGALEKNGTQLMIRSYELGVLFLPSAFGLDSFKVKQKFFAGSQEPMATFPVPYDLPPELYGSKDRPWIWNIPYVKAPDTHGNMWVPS
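Signal: AlphaScreen proximity between streptavidin donor and anti-FITC acceptor beads on intact substrate. Reaction: Tdp1 1 nM, substrate 15 nM final, 5 min RT after 15 min compound preincubation.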
DT40 TDP1 CPT = growth inhibition of DT40 Tdp1-/-;hTDP1 cells with camptothecin (screen for TDP1 inhibitors). chicken DT40 Tdp1-/-;hTDP1 cells + 20 nM CPT, ATP luminescence, 48 h. actives 12% (n = 420,000). AID 686979. Potency, µM (titrated, usually from 46.2 µM), for inactives: at the highest dose activity change, negative = growth inhibition, hits mostly inhibitors; further: potency means the concentration at half of the fitted maximal effect; on the % scale 0 is the no-effect control and ±100 the full control effect; nearly all actives have a fitted effect of over 55% in size
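Chicken DT40 Tdp1-/- cells stably complemented with human TDP1 were seeded at 400 cells/well in medium containing 20 nM camptothecin, exposed to pin-transferred compounds, and grown at 37 °C for at least 48 hr. Viability was read as ATP luminescence.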
IL-1B inflam inh = inhibitors of inflammasome signaling (IL-1 beta secretion) | THP-1 LPS/ATP IL-1B secretion, AlphaLISA, 16 h; active compounds read low | activity change, % at 57.5 µM | actives 4.7% (n = 360,000); in the data active means activity change below about -50%; inconclusive means mostly about -30% to -49%; further: on the % scale 0 is the no-effect control and ±100 the full control effect
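THP-1 cells pretreated 1 hr with compounds (up to 57.5 uM final), then stimulated with LPS (250 ng/mL final) plus ATP (1.25 mM final); secreted IL-1B measured by AlphaLISA after 16 hr, decreased signal indicating inhibition.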
TGFb inhibitor = inhibitors of TGF-b signaling; HepG2 CAGA-GFP TGF-b/SMAD3 reporter, GFP fluorescence, 18 h; TGF-beta stimulated, 500 pg/mL final; Potency, µM (titrated, usually from 46.1 µM), for inactives: top-dose activity, negative = inhibition, hits mostly inhibitors; actives 1.2% (n = 410,000); further: potency means the concentration at half of the fitted maximal effect; on the % scale 0 is the no-effect control and ±100 the full control effect; nearly all actives have a fitted effect of over 65% in size
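First, reporter cells (HEPG2 CAGA-GFP) rested 2 h at 37 degrees C. Next, compounds were pinned in and TGF-beta added to 500 pg/mL final. After 18 h, GFP was imaged per cell and summed per well.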
TDP1 cell noCPT = qHTS for Inhibitors of human tyrosyl-DNA phosphodiesterase 1 (TDP1): qHTS in cells in absence of CPT. DT40 Tdp1-/- hTDP1 cells, no CPT, ATP luminescence, 48 h. Potency, µM (highest dose often 46.2 µM), inactives show at the top dose activity change, negative = growth inhibition, actives largely listed as inhibitors. actives 15% (n = 420,000). AID 686978, 2013; further: potency means the concentration at half of the fitted maximal effect; on the % scale 0 is the no-effect control and ±100 the full control effect; nearly all actives have a fitted effect of over 55% in size
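Camptothecin absent (DMSO only). Human TDP1-complemented DT40 knockout cells, 400 cells/well, 37 °C for minimum 48 hr; ATP measured via CellTiter-Glo, 30 min dark incubation, luminescence.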
An asterisk follows results filed as active; i = inactive; ? = inconclusive; · = no result shown; [ ] = remark or other dose. Unless noted, the call rests on the fitted dose curve; in most records, active means well fitted curve in the direction sought with a large enough effect; inconclusive means small, poorly fitted or top-dose-only effect, or another doubt; inactive means no such curve, though single readings can be large; an effect the other way counts as inactive or inconclusive.

SMILES	HepG2 viability	TDP1 inh	DT40 TDP1 CPT	IL-1B inflam inh	TGFb inhibitor	TDP1 cell noCPT
CCC(=O)N1CCN(c2nc3ccc(Br)cc3s2)CC1	-23%	6%	?	-19	?	18µM*
Cc1ccc(NC(=O)Cn2ccc(=O)[nH]c2=O)cc1	5%	7%	4%	21	-3%	3%
CC(=O)Nc1ccc(C(=O)CSc2nnc(-c3ccccc3F)n2CCc2ccccc2)cc1	10%	·	?	8	-2%	13µM*
O=S(=O)(NC1CC1)c1ccc(S(=O)(=O)N2CCCC3(CCCCC3)C2)cc1	-55%	3%	13µM*	3	?	?
CCOC(=O)c1ccc(NC(=O)CN2C(=O)C(C)(C)c3ccccc32)cc1	-9%	-3%	?	·	-7%	?
COCCNc1nnc(SCC(=O)Nc2cc(-c3ccccc3)nn2-c2ccccc2)s1	-24%	5%	26µM*	-3	?	16µM*
C[C@H]1CN([C@@H](C)CO)C(=O)c2cccc(NC(=O)c3nc4ccccc4s3)c2O[C@H]1CN(C)C(=O)Nc1ccc(F)cc1	-3%	3%	?	?	?	?
COc1ccc(O)c(CN2CCCC(C(=O)Nc3cccc(-n4cccn4)c3)C2)c1 (configuration not stated)	-27%	6%	?	-6	-15%	?
CC(C)NC(=O)NC(=O)COC(=O)c1ncc(Cl)c(Cl)c1Cl	1%	0%	-5%	-63*	-10%	-7%
Cc1cc(C)c(OCCCCCn2ccnc2)c(C)c1	-25%	·	?	28	-28%	15µM*
C=CCN(CC=C)c1nc2ccccc2nc1C(C#N)C(=O)OCCOC (configuration not stated)	-1%	6%	21µM*	?	-3%	?
CC12CCC=CC1C(c1cccc(Br)c1)N(Cc1ccccc1)C2=O (configuration not stated)	-91%	1%	·	·	13µM*	·
COc1ccc(CCNC(=O)C(=O)NCC(c2ccc3c(c2)OCO3)N2CCOCC2)cc1 (configuration not stated)	-32%	8%	?	·	-7%	?
Cc1nc(S/C(=C/c2ccc(-c3ccc(C(=O)O)cc3)o2)C(=O)O)n[nH]1	-13%	4µM*	-3%	10	-19%	2%
CCOc1ccc2nc(NC(=O)C3CCCN(S(=O)(=O)c4cccs4)C3)sc2c1 (configuration not stated)	0%	7%	?	-58*	-37%	?
CCOC(=O)C1(Cc2ccccc2C)CCCN(C(=O)CSC)C1 (configuration not stated)	-2%	·	?	12	-3%	?
CCC(=O)Nc1ccccc1-c1nnn(CC(=O)N2c3ccccc3CC2C)n1 (configuration not stated)	-5%	0%	?	-6	-1%	-22%
CCCCCn1c(=S)[nH]c2cc(C(=O)N3CCCC3)ccc2c1=O	-20%	6%	2%	28	?	-10%
CC(=O)NC(=S)Nc1cccc2c(C)cc(C)nc12	-82%	-5%	1%	27	0%	-10%
Cc1cc(NCCCn2ccnc2)n2nc(-c3ccc(Cl)cc3)cc2n1	-21%	5%	-22%	-65*	-8%	?
CC(C)(C)C(=O)OC/C(N)=N/OC(=O)c1ccccc1	10%	5%	?	-11	15%	-14%
CCCCCCCCCCCC1N=C(N)NC(CCCO)=C1C(=O)OC (configuration not stated)	-91%	·	5.8µM*	?	-8%	3.7µM*
COC(=O)C1C(=O)c2c([nH]c(C(=O)OCC3CCCO3)c2C)CC1C (configuration not stated)	13%	4%	16µM*	-11	29%	-30%
Nc1cc(=O)[nH]c2ncnn12	1%	·	-5%	24	-9%	-5%
CCN(C)C1CN(Cc2cn(Cc3ccc(C)cc3)nn2)S(=O)(=O)C1 (configuration not stated)	·	·	0%	12	·	-18%
SMILES	HepG2 viability	TDP1 inh	DT40 TDP1 CPT	IL-1B inflam inh	TGFb inhibitor	TDP1 cell noCPT
Cc1ccc(O)c(NC(=S)NC(=O)/C=C/c2ccccc2)c1	-18%	·	24%	-14	-1%	-27%
COc1ccc(-c2cn3nc(N4CCCC(C(=O)Nc5cc(C)cc(C)c5)C4)sc3n2)cc1 (configuration not stated)	-13%	6%	8.2µM*	·	0%	8.2µM*
COc1ccc(Nc2ccc(S(=O)(=O)N3CCCCCC3)cc2[N+](=O)[O-])cc1	-4%	11%	?	?	?	23µM*
Cn1c(C=O)c(-c2ccc3c(c2)OCCO3)c2ccccc21	-15%	?	?	-8	?	18µM*
C/C(N)=C(/C#N)C(=O)CSc1nc2ccccc2c(=O)n1Cc1ccc(F)cc1	-46%	·	?	-11	11µM*	?
CCCCN(CCCNC(=O)c1ccc2c(c1)NC(=O)CN2C)c1ccccc1	16µM*	·	?	-103*	?	?
COC1CCC2(C)C(=CCC3C4CC(O)CC4(C)CCC32)C1 (configuration not stated)	7%	·	21µM*	6	-17%	21µM*
CCN1C(=O)c2ccc(C(=O)Nc3ccc4c(c3)OCO4)cc2C1=O	0%	3%	8%	-17	2%	-1%
C=CCn1c(SCc2nc3cc(C(=O)OC)ccc3c(=O)[nH]2)nc2sc(CC)cc2c1=O	-1%	6%	?	5	3%	18µM*
CCn1c2ccccc2c2cc(NC(=O)CN3CCCC3)ccc21	-40%	5%	-14%	-69*	1%	-22%
CCCCn1nnnc1C(c1ccccc1)N1CCN(C(C)=O)CC1 (configuration not stated)	·	·	-2%	-2	·	4%
CCc1ccc(CNC(=O)C(C)n2ccc3cc(S(=O)(=O)N4CCCCCC4)ccc32)cc1 (configuration not stated)	-21%	6%	?	·	-14%	?
Cn1c(COc2ccc(Cl)cc2)nnc1SCc1ncc(-c2ccccc2)o1	-68%	2%	?	-12	?	16µM*
COc1cccc(Cn2c(=O)c(-c3cccs3)nc3cncnc32)c1	·	·	-1%	·	·	8%
